Results published in the supplement of paper PMC12645437, “Orthogonal IMiD-Degron Pairs Induce Selective Protein Degradation in Cells” (ACS Chemical Biology, 2025).
Over roughly 8,300 sequences, “log2 fold change of degron read counts, EGFP-low vs EGFP+ sorted cells (limma voom), compound-induced degradation” has its median near -1.1; the highest 2% begin near 3.2. The full list was thinned out, with the highest values kept by preference.

Molecular target: T1, CRBN, Q96SW2
T1 chain: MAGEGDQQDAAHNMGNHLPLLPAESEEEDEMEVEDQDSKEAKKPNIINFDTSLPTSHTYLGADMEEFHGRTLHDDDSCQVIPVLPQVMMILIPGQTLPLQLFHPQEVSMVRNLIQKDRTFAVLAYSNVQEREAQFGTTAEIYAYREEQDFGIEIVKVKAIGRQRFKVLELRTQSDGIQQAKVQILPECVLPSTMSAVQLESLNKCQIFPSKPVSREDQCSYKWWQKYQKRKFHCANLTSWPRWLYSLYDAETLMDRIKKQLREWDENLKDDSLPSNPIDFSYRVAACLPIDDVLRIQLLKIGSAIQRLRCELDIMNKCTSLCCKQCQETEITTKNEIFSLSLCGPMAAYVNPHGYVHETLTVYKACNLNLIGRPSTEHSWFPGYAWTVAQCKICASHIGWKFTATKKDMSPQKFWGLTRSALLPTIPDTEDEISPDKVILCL
Experiment: log2 fold change of degron read counts, EGFP-low vs EGFP+ sorted cells (limma voom), compound-induced degradation; higher = more compound-induced degradation of the degron-EGFP fusion; degrons are variants of IKZF1/3 zinc finger 2; compound dose not given here
Conditions: Jurkat, 18 h

[1] = compound: compound 19 (5-tert-butyl-thalidomide)
[2] = compound: compound 22 (5-morpholino-thalidomide)
[3] = compound: compound 33 (diphenyl IMiD analogue)
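Further: pooled lentiviral library of zinc finger degron-EGFP fusions in mCherry-positive Jurkat cells, FACS-sorted after compound exposure, with degron abundance counted by next-generation sequencing.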

FICNQCGAAFTQKGNLLRHIKL [46F_47I_49N_50Q_52G_53A_54A_55F_67L_, Q9UKT9]
log2 fold change of degron read counts [1]: -2.19 | log2 fold change of degron read counts [2]: -0.99 | log2 fold change of degron read counts [3]: -0.297 | log2 fold change of degron read counts (compound: thalidomide): -0.649

LCCEICGFNCTQKGNLLRHIKL [46L_47C_49E_50I_52G_53F_54N_55C_67L_, Q9UKT9]
log2 fold change of degron read counts [1]: -0.957 | log2 fold change of degron read counts [2]: -1.02 | log2 fold change of degron read counts [3]: 0.0485 | log2 fold change of degron read counts (compound: thalidomide): 0.0948

FECPICGAKFTQKGNLLRHIKL [46F_47E_49P_50I_52G_53A_54K_55F_67L_, Q9UKT9]
log2 fold change of degron read counts [1]: 0.543 | log2 fold change of degron read counts [2]: -0.648 | log2 fold change of degron read counts [3]: 0.0161 | log2 fold change of degron read counts (compound: thalidomide): 3

FSCNICGAEFTQKGNLLRHIKL [46F_47S_49N_50I_52G_53A_54E_55F_67L_, Q9UKT9]
log2 fold change of degron read counts [1]: -0.854 | log2 fold change of degron read counts [2]: 0.252 | log2 fold change of degron read counts [3]: 0.443 | log2 fold change of degron read counts (compound: thalidomide): 0.069

FFCEICGHPFTQKGNLLRHIKL [46F_47F_49E_50I_52G_53H_54P_55F_67L_, Q9UKT9]
log2 fold change of degron read counts [1]: 0.211 | log2 fold change of degron read counts [2]: -0.726 | log2 fold change of degron read counts [3]: -0.864 | log2 fold change of degron read counts (compound: thalidomide): -1.23

FFCEICGAPFTQKGNLLRHIKL [46F_47F_49E_50I_52G_53A_54P_55F_67L_, Q9UKT9]
log2 fold change of degron read counts [1]: 3.4 | log2 fold change of degron read counts [2]: 3.34 | log2 fold change of degron read counts [3]: 2.28 | log2 fold change of degron read counts (compound: thalidomide): 1.95

FMCEICGADFTQKGNLLRHIKL [46F_47M_49E_50I_52G_53A_54D_55F_67L_, Q9UKT9]
log2 fold change of degron read counts [1]: -1.98 | log2 fold change of degron read counts [2]: -1.6 | log2 fold change of degron read counts [3]: 1.99 | log2 fold change of degron read counts (compound: thalidomide): -0.153

FMCEICGHPFTQKGNLLRHIKL [46F_47M_49E_50I_52G_53H_54P_55F_67L_, Q9UKT9]
log2 fold change of degron read counts [1]: -1.77 | log2 fold change of degron read counts [2]: -1.41 | log2 fold change of degron read counts [3]: 0.426 | log2 fold change of degron read counts (compound: thalidomide): -0.396

FYCEQCGAPFTQKGNLLRHIKL [46F_47Y_49E_50Q_52G_53A_54P_55F_67L_, Q9UKT9]
log2 fold change of degron read counts [1]: 1.97 | log2 fold change of degron read counts [2]: 1.06 | log2 fold change of degron read counts [3]: 0.568 | log2 fold change of degron read counts (compound: thalidomide): -1.07

FYCEICGAPFTQKGNLLRHIKL [46F_47Y_49E_50I_52G_53A_54P_55F_67L_, Q9UKT9]
log2 fold change of degron read counts [1]: 3.86 | log2 fold change of degron read counts [2]: 3.74 | log2 fold change of degron read counts [3]: 3.06 | log2 fold change of degron read counts (compound: thalidomide): 2.44

FYCEICGADFTQKGNLLRHIKL [46F_47Y_49E_50I_52G_53A_54D_55F_67L_, Q9UKT9]
log2 fold change of degron read counts [1]: 1.04 | log2 fold change of degron read counts [2]: 1.57 | log2 fold change of degron read counts [3]: 0.298 | log2 fold change of degron read counts (compound: thalidomide): -1.13

FFCEICGADFTQKGNLLRHIKL [46F_47F_49E_50I_52G_53A_54D_55F_67L_, Q9UKT9]
log2 fold change of degron read counts [1]: 0.436 | log2 fold change of degron read counts [2]: 1.48 | log2 fold change of degron read counts [3]: -0.411 | log2 fold change of degron read counts (compound: thalidomide): -0.679

FVCEICGADFTQKGNLLRHIKL [46F_47V_49E_50I_52G_53A_54D_55F_67L_, Q9UKT9]
log2 fold change of degron read counts [1]: -1.49 | log2 fold change of degron read counts [2]: -0.553 | log2 fold change of degron read counts [3]: -0.517 | log2 fold change of degron read counts (compound: thalidomide): 0.943

FVCEICGAPFTQKGNLLRHIKL [46F_47V_49E_50I_52G_53A_54P_55F_67L_, Q9UKT9]
log2 fold change of degron read counts [1]: 3.26 | log2 fold change of degron read counts [2]: 3.62 | log2 fold change of degron read counts [3]: 2.49 | log2 fold change of degron read counts (compound: thalidomide): 3.65

FVCEICGAMFTQKGNLLRHIKL [46F_47V_49E_50I_52G_53A_54M_55F_67L_, Q9UKT9]
log2 fold change of degron read counts [1]: 0.202 | log2 fold change of degron read counts [2]: 0.968 | log2 fold change of degron read counts [3]: 1.67 | log2 fold change of degron read counts (compound: thalidomide): 2.16

FMCEICGAPFTQKGNLLRHIKL [46F_47M_49E_50I_52G_53A_54P_55F_67L_, Q9UKT9]
log2 fold change of degron read counts [1]: 3.59 | log2 fold change of degron read counts [2]: 3.43 | log2 fold change of degron read counts [3]: 3.13 | log2 fold change of degron read counts (compound: thalidomide): 2.94
